Test results from PubChem BioAssay.
Values joined by “and” are separate entries in the source; they are usually repeats but may differ in a detail not shown here. Equal entries are not always repeated. Active and inactive are the calls of the source.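 Rule for the calls, unless noted: active = inhibition at or above 50% relative to wild type and mutant plate controls; inactive = inhibition below 50%.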

Tests used:
[1] = inhibitors of TNFa-induced NFkB p65 translocation, primary screen, imaging, HUVEC, MLSMR starter and 10KST1 sets (AID 438;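 active = inhibition above 20% together with a positive visual image hit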;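 note: compound added about 3h40 before a 20 min TNFalpha stimulation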;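 for inhibition: signal is the nuclear over cytoplasmic p65 intensity ratio per well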); conditions: HUVEC TNFa-induced p65 nuclear translocation; cell count: measured here: nuclei count (cytotoxicity indicator), at 2.08 µM; inhibition: at 2 µM, stronger effect = higher value, 0% TNFa-plus-vehicle, 100% no-TNFa wells
[2] = reduction of polyQ htt aggregates in cells – imaging, exon1htt(103Q)mCFP cells, high-content imaging, primary screen (AID 483;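 active = visual image review flags a hit and inhibition of aggregation exceeds 20%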;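 note: compound exposure lasted 3 days before fixation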;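 for nuclei count: percent of the per-plate median nuclei count of sample wells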); conditions: exon1htt(103Q)mCFP cell line, aggregate imaging, at 2 µM; inhibition of aggregation: stronger effect = higher value; nuclei count: measured here: cell count, toxicity
[3] = endothelial E-selectin expression blockers – imaging, HUVEC, immunofluorescence, MLSMR starter and 10KST1 sets, primary screen (AID 487;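 active = visually confirmed hit in the image check and inhibition above 20%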;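 for inhibition: signal is fraction of cell area covered by stained E-selectin grains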;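 for nuclei count: 100% = median nuclei count of all wells on the same plate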); conditions: HUVEC TNFalpha-induced E-selectin immunofluorescence imaging, at 2 µM; inhibition: stronger effect = higher value; nuclei count: measured here: cell number, toxicity
[4] = Primary imaging screen for DUSP6 inhibitors that restore phospho-Erk in transfected HeLa cells, chemical complementation (AID 609;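 active = compounds giving at least 50% inhibition in the cell-based MKP-3 phosphatase rescue imaging test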;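 for inhibition: phospho-Erk level distribution per well compared with pooled transfected vehicle control wells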); conditions: HeLa MKP-3 transfected, phospho-Erk imaging KS statistic, at 10 µM, cells stimulated with TPA for 15 min
[5] = target: Dual specificity protein phosphatase 6 (Homo sapiens) (UniProt Q16828); experiment: as above; conditions: HeLa MKP-3 transfected, phospho-Erk imaging KS statistic; at 10 µM; stronger effect = higher value; cells stimulated with TPA for 15 min
[6] = target: Voltage-gated potassium channel subunit beta-2 (Rattus norvegicus) (UniProt P62483); experiment: inhibitors of rat Kvbeta2 reductase activity – biochemical, NADPH fluorescence, primary screen (AID 622;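 active = fluorescence slope higher than the sample average by over 3 SD, cut at about -0.22 in these data, passing the limit was not always enough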;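 note: slope of raw intensity against log time taken from 70 to 1610 s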); conditions: recombinant KvBeta, 4-cyanobenzaldehyde reduction, at 10 µM, stronger effect = higher value
[7] = target: Voltage-gated potassium channel subunit beta-2 (Rattus norvegicus) (UniProt P62483); experiment: enhancers of rat Kvbeta2 NADPH turnover – biochemical, NADPH fluorescence, primary screen (AID 623;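 active = NADPH fluorescence slope more negative than the mean of all samples by about 3 SD, 99.7% confidence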;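 note: fluorescence intensity change per second fitted from 20 to 320 s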); conditions: Recombinant KvBeta, NADPH fluorescence decrease slope, 10 min; at 10 µM; stronger effect = lower value
[8] = target: Alpha-2C adrenergic receptor (Homo sapiens) (UniProt P18825); experiment: compounds altering alpha2C-coupled GIRK flux – cell-based, HEK293 alpha2C/GIRK1/2, thallium flux, primary screen (AID 624;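 active = fluorescence slope after compound addition differing from the mean of all screened samples at 99.7% confidence, in either direction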;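 note: slope of fluorescence ratio to pre-addition baseline per second over 15 to 24 s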); conditions: thallium flux BTC fluorescence, at 10 µM, actives lie on both sides
[9] = inhibitors of larval lipid processing in zebrafish, primary screen, whole organism, PED6 fluorescence, gall bladder and intestine (AID 686;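 active = a full or partial loss of lipid-probe fluorescence in the fish gall bladder, intestine or both, judged by eye; inactive = no fluorescence loss, or compound toxic to the fish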;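 note: larvae 5 to 7 days old with five fish per well; signal comes from phospholipase A2 cleavage of quenched PED6 carried via bile; overnight exposure to compound and PED6 before scoring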); conditions: Zebrafish larvae PED6 lipid processing, fluorescence scoring; screened at 20 µM (by protocol)
[10] = loss of swimming-algae plug formation – whole organism, Chlamydomonas reinhardtii, WT vs cilia-less mutant, absorbance, 96-well, primary screen (AID 463189); conditions: Chlamydomonas reinhardtii gravitaxis, OD600 absorbance, 2 days; at 10 µM; stronger effect = higher value;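 note: 0% = wild type cc124 cells in DMSO and 100% = ciliumless bld1 mutant cells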
[11] = blockers of RIG-like receptor reporter activation – cell-based, Sendai virus stimulus, luciferase, 10K MLSCN set, TLR/RLR signaling modifier project, primary screen (AID 602276;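 active = inhibition at or above 50% at 10 µM; inactive = inhibition below 50%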;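 note: firefly luciferase from ISG56 promoter only with Renilla not read in this screen; 0% = Sendai virus plus DMSO and 100% = medium plus DMSO without virus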); conditions: HEK293 RL24 IRF3 luciferase reporter, at 10 µM, stronger effect = higher value
[12] = TLR3 IRF3 reporter activation blockers – cell-based, poly I:C stimulus, luciferase, 10K MLSCN set, primary screen (AID 602277;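 active = inhibition of the reporter signal at or above 50%; inactive = inhibition below 50%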); conditions: HEK293-TLR3 RL24 IRF3 luciferase reporter, at 10 µM, stronger effect = higher value
[13] = measured here: cell density z-score
[14] = measured here: nuclear c-Myc green intensity z-score
[15] = measured here: nuclear pErk red intensity z-score, stronger effect = higher value

Voltage-gated potassium channel subunit beta-2 (Rattus norvegicus), sequence (P62483 whole entry, looked up): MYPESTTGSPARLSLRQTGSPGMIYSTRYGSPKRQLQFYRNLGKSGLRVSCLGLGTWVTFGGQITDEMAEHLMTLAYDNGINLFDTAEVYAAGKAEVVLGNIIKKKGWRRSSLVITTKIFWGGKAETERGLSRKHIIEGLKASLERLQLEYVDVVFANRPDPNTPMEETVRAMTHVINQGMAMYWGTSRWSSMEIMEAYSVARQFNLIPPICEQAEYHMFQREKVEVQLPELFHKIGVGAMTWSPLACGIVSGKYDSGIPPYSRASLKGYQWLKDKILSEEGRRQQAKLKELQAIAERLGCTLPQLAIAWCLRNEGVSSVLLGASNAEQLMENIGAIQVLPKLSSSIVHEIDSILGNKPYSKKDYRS
Dual specificity protein phosphatase 6 (Homo sapiens), sequence (Q16828 whole entry, looked up): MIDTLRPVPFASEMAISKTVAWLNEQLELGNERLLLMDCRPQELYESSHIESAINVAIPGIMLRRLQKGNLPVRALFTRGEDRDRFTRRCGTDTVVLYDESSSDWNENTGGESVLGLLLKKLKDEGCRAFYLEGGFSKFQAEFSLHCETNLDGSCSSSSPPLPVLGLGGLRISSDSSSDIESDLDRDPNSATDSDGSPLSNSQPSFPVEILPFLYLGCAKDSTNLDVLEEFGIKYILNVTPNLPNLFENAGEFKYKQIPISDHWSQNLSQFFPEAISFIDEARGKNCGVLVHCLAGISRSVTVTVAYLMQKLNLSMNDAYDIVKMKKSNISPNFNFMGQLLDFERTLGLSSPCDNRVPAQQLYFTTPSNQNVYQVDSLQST
Alpha-2C adrenergic receptor (Homo sapiens), sequence (P18825 whole entry, looked up): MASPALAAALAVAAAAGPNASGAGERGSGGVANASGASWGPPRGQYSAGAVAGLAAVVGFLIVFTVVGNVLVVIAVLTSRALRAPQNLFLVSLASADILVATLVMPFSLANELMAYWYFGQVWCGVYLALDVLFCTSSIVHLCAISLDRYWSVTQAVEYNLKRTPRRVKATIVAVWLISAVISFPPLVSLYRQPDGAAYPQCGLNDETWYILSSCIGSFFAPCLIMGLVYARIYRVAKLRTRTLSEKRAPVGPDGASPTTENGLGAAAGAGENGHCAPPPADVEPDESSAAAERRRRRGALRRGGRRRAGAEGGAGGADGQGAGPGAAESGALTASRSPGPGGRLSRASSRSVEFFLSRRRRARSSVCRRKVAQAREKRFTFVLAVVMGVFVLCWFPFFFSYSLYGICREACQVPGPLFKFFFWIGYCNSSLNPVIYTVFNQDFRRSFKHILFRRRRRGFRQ

Row | SMILES | cell count [1] | inhibition [1] | inhibition of aggregation [2] | nuclei count [2] | inhibition [3] | nuclei count [3] | z-score [4, 13] | z-score [4, 14] | z-score [4, 15] | inhibition [5] | fluorescence slope [6] | NADPH fluorescence slope [7] | slope [8] | outcome [9] | inhibition [10] | inhibition [11] | inhibition [12]
1 | OC(CCN1CCCC1)(c1ccccc1)C1CCCCC1 (configuration not stated) | 573 | 6.7% (inactive) | -8.9% (inactive) | 114% | -40.8% (inactive) | 106% | 1.31 | -0.388 | -1.18 | 19.2% (inactive) | -0.528 (inactive) | -6.1e-05 (inactive) | 0.00512 (inactive) | inactive | 37.7% (inactive) | 0.492% (inactive) | -2.26% (inactive)
2 | COc1cc(-c2nn3c(-c4cccnc4)nnc3s2)cc(OC)c1OC | 561 | -0.7% (inactive) | -9.6% (inactive) | 103% | -152% (inactive) | 134% | 0.586 | -0.752 | -1.22 | 15.5% (inactive) | -0.41 (inactive) | -0.000121 (inactive) | 0.0074 (inactive) | inactive | 18.4% (inactive) | 12.1% (inactive) | 8.92% (inactive)
3 | O=C1CSC(=Nc2ccc(O)cc2)N1c1ccc(O)cc1 | 380 | -9.5% (inactive) | 3.6% (inactive) | 95.8% | -49.6% (inactive) | 92.5% | 1.48 | 1.47 | -2.2 | 9.82% (inactive) | -0.463 (inactive) | -0.000339 (inactive) | 0.00571 (inactive) | inactive | -9.81% (inactive) | 17.9% (inactive) | 25% (inactive)
4 | CCn1cc(C(=O)O)c(=O)c2cc(F)c(N3CCNCC3)cc21 | 576 | -6.9% (inactive) | 13% (inactive) | 87.7% | -31% (inactive) | 108% | 0.515 | -1.04 | 1.05 | -6.41% (inactive) | -0.472 (inactive) | 1.5e-05 (inactive) | 0.00555 (inactive) | inactive | -5.87% (inactive) | -0.442% (inactive) | 10.8% (inactive)
5 | CCOC(=O)c1c(C)n(C)c2ccc(O)c(S(=O)(=O)c3ccccc3)c12 | 278 | -3.6% (inactive) | -0.2% (inactive) | 103% | -19.6% (inactive) | 109% | -0.746 | 0.777 | 1.13 | -8.76% (inactive) | -0.458 (inactive) | -0.000154 (inactive) | 0.00656 (inactive) | inactive | -15.5% (inactive) | 21.8% (inactive) | 27% (inactive)
6 | COCCOC(=O)C1=C(C)NC(C)=C(C(=O)OC(C)C)C1c1cccc([N+](=O)[O-])c1 (configuration not stated) | 617 | -5.1% (inactive) | -29.1% (inactive) | 98.9% | -38.8% (inactive) | 122% | -0.996 | 0.882 | -0.963 | 32.3% (inactive) | -0.534 (inactive) | 2.5e-05 (inactive) | 0.00348 (inactive) | inactive | 10.2% (inactive) and -3.02% (inactive) | 19.6% (inactive) | 25.9% (inactive)
7 | CCCCCCCC(=O)OCC(=O)[C@@]1(O)CC[C@H]2[C@@H]3CCC4=CC(=O)CC[C@]4(C)[C@H]3[C@@H](O)C[C@@]21C | 531 | -8.2% (inactive) | -25.1% (inactive) | 92.7% | 3.4% (inactive) | 107% | -0.552 | -1.25 | -0.122 | -8.38% (inactive) | -0.503 (inactive) | -5.1e-05 (inactive) | 0.0075 (inactive) | inactive | -10.8% (inactive) | 15.2% (inactive) | 49.5% (inactive)
8 | CCCSc1ccc2nc(NC(=O)OC)[nH]c2c1 | 574 | 3% (inactive) | -22.3% (inactive) | 15.7% | -115% (inactive) | 123% | 0.0938 | 0.921 | 0.811 | -5.24% (inactive) | -0.486 (inactive) | -8.1e-05 (inactive) | 0.00562 (inactive) | inactive | -13.8% (inactive) | 26.9% (inactive) | -19.4% (inactive)
9 | CC(=O)OCC(=O)[C@@]1(O)[C@H](C)C[C@H]2[C@@H]3CCC4=CC(=O)C=C[C@]4(C)[C@@]3(F)[C@@H](O)C[C@@]21C | 499 | -5.8% (inactive) | 0.4% (inactive) | 45.5% | -54.1% (inactive) | 112% | -0.698 | 0.622 | -0.569 | -4.44% (inactive) | -0.495 (inactive) | -3.4e-05 (inactive) | 0.00493 (inactive) | inactive | 26.6% (inactive) | 14.1% (inactive) | 31.9% (inactive)
10 | COc1ccc(-c2nnc3sc(-c4c(OC)cccc4OC)nn23)cc1 | 498 | -7.5% (inactive) | 26.2% (inactive) | 28.4% | -176% (inactive) | 131% | -0.466 | -2.13 | -0.0898 | -6.06% (inactive) | -0.435 (inactive) | -0.000139 (inactive) | 0.00691 (inactive) | inactive | 14.7% (inactive) | 11.7% (inactive) | 13% (inactive)
11 | O=C(O)CCCc1ccccc1 | 647 | 0.8% (inactive) | -15.5% (inactive) | 106% | -27.5% (inactive) | 112% | 0.592 | -1.18 | -0.707 | 8% (inactive) | -0.549 (inactive) | -3.8e-05 (inactive) | 0.0053 (inactive) | inactive | -5.1% (inactive) | -1.93% (inactive) | 7.07% (inactive)
